Mdm2-MdmX inh: inhibitors of human Mdm2/MdmX interaction; SaOS-2 split-luciferase Mdm2/MdmX complementation, luminescence; hit rate 3% among 330,000; O15151+Q00987; inhibition, % at 8 µM; AID 485346;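 active means inhibition of at least 50% at 8 µM in the primary screen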
Target sequence (O15151 whole entry, looked up): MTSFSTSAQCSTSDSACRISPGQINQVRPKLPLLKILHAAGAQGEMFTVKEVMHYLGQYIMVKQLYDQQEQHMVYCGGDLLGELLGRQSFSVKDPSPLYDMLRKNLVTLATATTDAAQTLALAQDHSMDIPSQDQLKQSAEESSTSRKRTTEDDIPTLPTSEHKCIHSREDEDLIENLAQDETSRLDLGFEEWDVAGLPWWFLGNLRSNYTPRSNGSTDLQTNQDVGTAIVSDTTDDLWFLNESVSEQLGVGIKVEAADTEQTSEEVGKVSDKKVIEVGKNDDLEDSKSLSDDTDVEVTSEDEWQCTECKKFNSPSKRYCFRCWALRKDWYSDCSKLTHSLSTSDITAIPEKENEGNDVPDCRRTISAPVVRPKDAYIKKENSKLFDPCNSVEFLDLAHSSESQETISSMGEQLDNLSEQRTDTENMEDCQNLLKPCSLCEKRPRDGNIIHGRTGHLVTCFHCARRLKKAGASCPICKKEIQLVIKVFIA
Target sequence (Q00987 whole entry, looked up): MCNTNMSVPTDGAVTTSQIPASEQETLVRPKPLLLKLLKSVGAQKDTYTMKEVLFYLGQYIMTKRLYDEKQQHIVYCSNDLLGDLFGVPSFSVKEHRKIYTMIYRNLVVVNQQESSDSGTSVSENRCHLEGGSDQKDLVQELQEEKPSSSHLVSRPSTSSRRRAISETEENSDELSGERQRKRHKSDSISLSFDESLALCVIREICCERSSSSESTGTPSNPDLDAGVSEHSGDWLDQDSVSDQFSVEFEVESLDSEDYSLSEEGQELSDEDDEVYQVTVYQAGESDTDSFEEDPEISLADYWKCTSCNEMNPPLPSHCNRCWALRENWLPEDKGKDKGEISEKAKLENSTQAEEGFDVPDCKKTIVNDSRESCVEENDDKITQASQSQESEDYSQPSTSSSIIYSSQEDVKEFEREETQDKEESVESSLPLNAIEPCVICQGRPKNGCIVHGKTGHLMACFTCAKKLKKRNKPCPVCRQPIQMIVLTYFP
Beta apoptosis: beta cell apoptosis inhibition | INS-1E cytokine-induced death, ATP luminescence, 48 h; percent of positive-control rescue, neutral wells zero | protection from apoptosis, % (no concentration beside the values) | hit rate 0.8% among 300,000;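 active means Every replicate reaches about 75%, or at least half do and their mean reaches it too, limit read from the data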;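 further: 0% = cytokine-treated negative control wells and 100% = positive control rescue; higher means more ATP so stronger rescue from cytokine killing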
MPTP block: inhibitors of mitochondrial permeability transition pore; AID 602449; isolated mouse mitochondria, Ca2+ swelling absorbance, 30 min; inhibition, % at 10 µM; hit rate 1.4% among 360,000;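 active means inhibition of 50% or more, scaled per plate between neutral and stimulator controls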;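 further: 0% = DMSO wells given calcium and 100% = 1 mM EGTA wells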
Gli-Sufu antag: blocks Gli-Sufu signaling in a luciferase reporter; hit rate 0.74% among 340,000; inhibition, % at 5 µM; Sufu-KO-LIGHT fibroblasts, Gli luciferase reporter luminescence;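 active means inhibition above about 55%, limit read from the data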;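 further: 0% = DMSO-treated cells and 100% = wells with medium but no cells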
CSC inhib: blocks cancer stem cells. cancer stem cell-like cells viability, luminescence. inhibition, % at 7.5 µM. hit rate 1.1% among 300,000; in the data active means inhibition above about 75%; tested in HMLE shEcad cells
NR3A LBD binder: modulators (binders) of human NR3A ligand-binding domain; NR3A LBD differential scanning fluorimetry, Tm shift; 0% = protein alone, 100% = glycine-bound protein; hit rate 2.5% among 340,000; AID 1259313; Tm shift relative to glycine control, % at 25 µM;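 active means melting temperature shift of at least 10% of the positive control shift, at one fixed dose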
Mdm2-MdmX conf: human Mdm2/MdmX binding inhibition, confirmed. luminescent assay. inhibition, % at 8 µM. AID 489028. hit rate 55% among 10,000. shares compounds with Mdm2-MdmX inh; in the data active means inhibition above about 40%
FLuc counter: inhibits full-length luciferase, flagging false Mdm2/MdmX hits. inhibition, % at 8 µM. shares compounds with Mdm2-MdmX inh. AID 504607. hit rate 77% among 6,200. SaOS-2 full-length luciferase counterscreen, luminescence;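 active means mean inhibition at 8 µM reaching about 37%, which flags the compound as non-specific, limit read from the data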;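 further: p53-null SaOS-2 cells with luciferase driven by a doxycycline-inducible promoter; compound on cells about two nights before reading with doxycycline added after day one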
Starred values were filed as active, the others as inactive; / = no result given. Most compounds without a hit are left out; they make up all but 6.6% or so of the library.

SMILES	Mdm2-MdmX inh	Beta apoptosis	MPTP block	Gli-Sufu antag	CSC inhib	NR3A LBD binder	Mdm2-MdmX conf	FLuc counter
CN1Cc2c(N3CCOCC3)nc3sc(C(=O)c4ccc(Br)cc4)c(N)c3c2CC1(C)C	91*	48	-8	-4	102*	-6	61*	84*
COc1ccc(CN2C[C@H](O)COC[C@@H]3O[C@H](CC(=O)NCc4ccncn4)CC[C@H]32)cc1	/	/	-1	/	/	/	/	/
COc1cccc2c1Oc1cc([N+](=O)[O-])cc(N(C)C(C)=O)c1C=C2	23	-1	1	-3	-12	-1	/	/
COC(=O)Nc1nc2ccc(C(=O)c3cccs3)cc2[nH]1	53*	/	0	20	55	1	57*	126*
Cc1occc1C(=O)Nc1nnc(C(F)(F)F)s1	-11	22	2	-22	2	0	/	/
CC(C)NC(=O)N1Cc2cc(C(=O)NC3CCCC3)nc(-c3cccc(-c4cccnc4)c3)c2[C@@H]1CCO	/	/	-1	/	/	/	/	/
Cc1ccc(NC(=O)COC(=O)c2ccco2)cc1S(=O)(=O)N1CCCCC1	/	/	0	/	/	/	/	/
Cc1ccc2nc(N(CCN(C)C)C(=O)c3ccc4c(c3)OCCO4)sc2c1	7	-5	-2	-3	-4	1	/	/
O=C(N/N=C/c1ccccc1)c1ccc(OCc2ccccc2)cc1	-6	4	-1	-11	/	-10	/	/
Cc1cc(C(=O)c2ccc(C(C)(C)C)cc2)c(NC(=O)CCl)s1	78*	22	4	-6	50	1	-5	/
COc1cc(C(Nc2ccccn2)c2ccc3ccc(C)nc3c2O)cc(OC)c1O (stereo not given)	79*	3	3	34	70	-4	81*	51*
CCCC(=O)NC(c1ccc(N(C)C)cc1)c1ccc2cccnc2c1O (stereo not given)	80*	96*	-1	86*	152*	0	80*	30
CCOc1ccc(CCN2C(=S)N([C@@H](CC(C)C)CN3CCCC3CN3C(=S)NC[C@@H]3Cc3ccccc3)C[C@@H]2CC(C)C)cc1 (stereo not given in full)	/	/	0	/	/	/	/	/
COc1ccc(C(=O)N/N=C/c2ccccc2OC(=O)c2ccccc2)cc1	53*	102*	-1	-23	/	1	41*	112*
CCOc1cc2[nH]c(=O)n(CCc3ccc(OC)c(OC)c3)c(=O)c2cc1OCC	-2	2	0	1	-3	3	/	/
Cc1cc(C)c2ccc(N)nc2c1O	83*	34	0	0	25	-1	75*	41*
COc1ccccc1NS(=O)(=O)c1cc2c3c(c1)CCN3C(=O)CC2	-3	1	0	-6	-6	-1	/	/
CC1(C)Cc2c(sc(NC(=O)COc3cccc4ccccc34)c2C#N)C(C)(C)N1	98*	10	0	2	14	5	100*	51*
CC(C)COc1cccc(-c2cc(C(=O)N/N=C/c3ccncc3)c3ccccc3n2)c1	81*	19	3	-44	-2	7	84*	47*
COc1ccc(Cl)cc1N/C(N)=N/c1nc(CSc2ccc(C)cc2)cc(=O)[nH]1	4	12	0	19	-7	0	/	/
CCNC(=S)N/N=C1\C(=O)c2cccc3cccc1c23	24	10	-3	16	-5	1	/	/
COc1ccc(-c2ccc3c(c2)S(=O)(=O)c2cccc(C(=O)NCc4cccc(OC(F)(F)F)c4)c2C3=O)cc1OC	73*	11	-1	16	60	-4	-3	/
COC(=O)c1ccc(Cn2c(C)c(C(=O)NCc3ccco3)sc2=O)o1	/	/	-2	/	/	/	/	/
CCOc1cc(/C=C2\COc3ccccc3C2=O)cc(Br)c1OCC(=O)N(C)C	97*	100*	0	14	61	4	74*	59*
Cc1cc2nn(-c3cccc4ccccc34)nc2cc1N	-49	19	0	14	-6	-2	/	/
SMILES	Mdm2-MdmX inh	Beta apoptosis	MPTP block	Gli-Sufu antag	CSC inhib	NR3A LBD binder	Mdm2-MdmX conf	FLuc counter
CC(C)N(Cc1ccccc1)S(=O)(=O)c1ccc(Cl)nc1	-1	-1	13	11	/	/	/	/
COc1ccc(C2=Nn3c(nnc3-c3ccccc3Cl)SC2)cc1OCC1CC1	73*	17	0	9	/	-23	57*	45*
NCc1csc(NC(=O)Nc2cccc(Cl)c2)n1	/	/	2	/	/	/	/	/
Cc1ccc(S(=O)(=O)N2CCC(C(=O)NCCc3ccc(S(N)(=O)=O)cc3)CC2)cc1	24	-3	0	1	-13	4	/	/
CCOC(=O)Nc1nc(-c2ccccc2)c(C(=O)c2ccc(Cl)cc2)s1	66*	19	4	-9	81*	-5	60*	106*
C(=C\c1ccc2ccccc2n1)/c1ccccc1	-84	13	1	-81	24	-20	/	/
CCN(CC)CCNc1ncnc2c1sc1nc(N3CCOCC3)c3c(c12)CCCC3	71*	12	2	3	0	-5	36	65*
CCOc1cc(/C=C/C(=O)Nc2ccc(C(=O)NCCN(CC)CC)cc2)ccc1OCC(C)C	94*	20	2	14	-11	0	28	/
O=c1cc(CN2CCN(C/C=C/c3ccccc3)CC2)c2cc(O)c(-c3ccccc3)cc2o1	50*	20	4	9	13	3	42*	65*
Cc1cc(O)c(C)c(O)c1/C=N/NC(=O)c1cccnc1	57*	/	1	6	46	-8	45*	69*
CCOC(=O)c1[nH]c2ccc(OC)cc2c1NC(=S)N1CCN(c2cccc(Cl)c2)CC1	50*	/	1	17	/	13*	21	/
Nc1ccc2nn(-c3cccc4ccccc34)nc2c1	53*	75*	-2	-3	-8	-6	-1	/
Cc1ccc(C(=O)COC(=O)COc2ccccc2[N+](=O)[O-])s1	-6	-5	-1	-3	-13	2	/	/
CCN(CC)c1ccc(C=C2C(=O)OC(C)(C(C)(C)C)OC2=O)cc1 (stereo not given)	12	-5	3	-1	-4	2	/	/
COc1cc(/C=N/NC(=O)c2cc(-c3ccccc3Cl)nc3ccccc23)cc(OC)c1O	-11	65	3	2	-10	4	/	/
CC(=O)Nc1ccc(OCc2nnc(-c3ccc(Cl)cc3)o2)cc1	5	8	-1	-7	31	0	/	/
COc1cc([C@@H]2c3cc4c(cc3[C@H](O)[C@H]3COC(=O)[C@H]23)OCO4)cc(OC)c1OC	75*	/	-1	47	59	1	54*	126*

Assay outcomes from PubChem.
